In PMC7862700, “An all-to-all approach to the identification of sequence-specific readers for epigenetic DNA modifications on cytosine”:

Tests used:
Assay in all cases: DAPPL (digital affinity profiling via proximity ligation, sequencing); 10 mM Tris-HCl pH 7.5, 50 mM NaCl, 1 mM DTT, 4% glycerol, room temperature, 30 min; GST-TFs on glutathione beads, 16-mer random dsDNA library, 0.1% formaldehyde crosslink after washing; high values mean tight binding
[1] = molecular target: T1, FLI1 (Homo sapiens, UniProt Q01543 1-452); conditions: protein: recombinant; tags: N-terminal GST; dsDNA, one strand shown
T1 sequence: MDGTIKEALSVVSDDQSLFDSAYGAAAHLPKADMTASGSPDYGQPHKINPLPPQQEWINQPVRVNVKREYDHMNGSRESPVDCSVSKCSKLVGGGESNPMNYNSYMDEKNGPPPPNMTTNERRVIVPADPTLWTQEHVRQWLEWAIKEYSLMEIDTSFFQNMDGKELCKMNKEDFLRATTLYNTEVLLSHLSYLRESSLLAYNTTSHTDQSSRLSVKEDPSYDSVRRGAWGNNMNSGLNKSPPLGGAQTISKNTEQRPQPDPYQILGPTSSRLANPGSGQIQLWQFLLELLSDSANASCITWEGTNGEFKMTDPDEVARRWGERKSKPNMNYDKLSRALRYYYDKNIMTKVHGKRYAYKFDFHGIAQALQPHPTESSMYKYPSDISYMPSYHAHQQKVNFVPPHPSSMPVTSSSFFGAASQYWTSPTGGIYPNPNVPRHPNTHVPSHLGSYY
In short: (§1)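 The binding signal reported is, for every hexamer, its read frequency for a factor over its read frequency for the tag-only sample. Reads came from pools of yeast-expressed, GST-fused human transcription factors on glutathione beads, barcoded with DNA and mixed with that sample, which were incubated with 200 nmole of a random double-stranded 16-mer DNA library in Tris/NaCl/DTT/glycerol buffer at room temperature for 30 min. After washing, the pools were crosslinked with 0.1% formaldehyde, proximity-ligated with BsaI/T4 ligase for 1 h at 37 °C, PCR-amplified and sequenced on an Illumina NextSeq500.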

[2] = molecular target: T2, ELK1 (Homo sapiens, UniProt P19419 1-428); conditions: protein: recombinant; tags: N-terminal GST; dsDNA, one strand shown
T2 sequence: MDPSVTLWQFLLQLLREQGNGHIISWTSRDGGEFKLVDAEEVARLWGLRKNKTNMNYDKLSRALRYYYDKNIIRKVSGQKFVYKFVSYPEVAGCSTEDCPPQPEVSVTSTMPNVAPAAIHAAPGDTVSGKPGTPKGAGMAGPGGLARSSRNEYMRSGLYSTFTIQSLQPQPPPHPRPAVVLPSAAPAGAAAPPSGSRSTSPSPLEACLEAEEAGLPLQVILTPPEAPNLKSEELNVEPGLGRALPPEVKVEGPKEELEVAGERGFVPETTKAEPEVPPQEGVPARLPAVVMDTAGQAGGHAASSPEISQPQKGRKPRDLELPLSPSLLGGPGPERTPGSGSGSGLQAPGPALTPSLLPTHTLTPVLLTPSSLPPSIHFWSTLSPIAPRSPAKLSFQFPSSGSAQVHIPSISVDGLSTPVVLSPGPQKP
In short: as §1

[3] = molecular target: T3, GABPA (Homo sapiens, UniProt Q06546 1-454); conditions: protein: recombinant; tags: N-terminal GST; dsDNA, one strand shown
T3 sequence: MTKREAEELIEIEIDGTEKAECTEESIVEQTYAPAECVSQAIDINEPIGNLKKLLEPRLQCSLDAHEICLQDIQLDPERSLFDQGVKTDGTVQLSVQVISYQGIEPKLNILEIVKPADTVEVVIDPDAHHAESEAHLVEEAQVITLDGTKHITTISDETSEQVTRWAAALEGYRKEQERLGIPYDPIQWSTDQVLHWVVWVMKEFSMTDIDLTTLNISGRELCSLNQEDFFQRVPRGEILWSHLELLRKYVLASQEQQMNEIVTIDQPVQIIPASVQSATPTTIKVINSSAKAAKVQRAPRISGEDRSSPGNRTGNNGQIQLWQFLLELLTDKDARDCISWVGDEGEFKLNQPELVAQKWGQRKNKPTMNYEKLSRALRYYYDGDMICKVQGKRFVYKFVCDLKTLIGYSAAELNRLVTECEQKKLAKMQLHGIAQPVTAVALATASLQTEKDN
In short: as §1

[4] = molecular target: T4, ERG (Homo sapiens, UniProt P11308 1-479); conditions: protein: recombinant; tags: N-terminal GST; dsDNA, one strand shown
T4 sequence: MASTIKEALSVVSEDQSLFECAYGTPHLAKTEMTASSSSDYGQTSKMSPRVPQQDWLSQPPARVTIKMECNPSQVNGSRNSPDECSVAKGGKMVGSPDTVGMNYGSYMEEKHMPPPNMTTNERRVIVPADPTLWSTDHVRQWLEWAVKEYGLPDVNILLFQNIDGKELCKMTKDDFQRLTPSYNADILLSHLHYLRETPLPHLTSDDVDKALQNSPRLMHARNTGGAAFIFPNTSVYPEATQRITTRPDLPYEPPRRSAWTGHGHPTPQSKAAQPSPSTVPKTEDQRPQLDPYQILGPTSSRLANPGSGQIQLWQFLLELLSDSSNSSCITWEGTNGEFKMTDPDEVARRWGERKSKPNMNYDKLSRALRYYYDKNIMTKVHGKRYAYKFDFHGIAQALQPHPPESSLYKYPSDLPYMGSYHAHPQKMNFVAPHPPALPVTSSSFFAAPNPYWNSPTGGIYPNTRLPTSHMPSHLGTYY
In short: as §1

[5] = molecular target: ELF1 (Homo sapiens, UniProt P32519 1-619); conditions: protein: recombinant; tags: N-terminal GST; dsDNA, one strand shown
Sequence of ELF1 (P32519 whole entry): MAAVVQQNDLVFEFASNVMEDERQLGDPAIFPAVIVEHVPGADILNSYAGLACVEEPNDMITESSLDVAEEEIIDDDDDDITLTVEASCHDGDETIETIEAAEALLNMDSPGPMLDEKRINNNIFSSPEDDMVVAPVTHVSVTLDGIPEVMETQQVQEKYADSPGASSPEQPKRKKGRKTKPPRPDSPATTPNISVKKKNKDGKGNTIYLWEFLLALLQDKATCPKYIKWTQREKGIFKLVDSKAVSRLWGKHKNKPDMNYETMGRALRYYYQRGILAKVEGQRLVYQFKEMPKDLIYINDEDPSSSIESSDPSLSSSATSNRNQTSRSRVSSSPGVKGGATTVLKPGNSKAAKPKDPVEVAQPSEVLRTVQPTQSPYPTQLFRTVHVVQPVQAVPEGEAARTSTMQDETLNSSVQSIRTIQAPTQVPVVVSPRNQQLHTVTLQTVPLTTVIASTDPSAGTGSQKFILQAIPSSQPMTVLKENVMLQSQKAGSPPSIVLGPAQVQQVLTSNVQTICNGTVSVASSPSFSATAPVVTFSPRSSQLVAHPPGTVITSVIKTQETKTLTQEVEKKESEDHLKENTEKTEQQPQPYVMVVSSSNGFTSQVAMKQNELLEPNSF
In short: as §1

[6] = molecular target: SPI1 (Homo sapiens, UniProt P17947 1-270); conditions: protein: recombinant; tags: N-terminal GST; dsDNA, one strand shown
In short: as §1

[7] = molecular target: T5, ELK3 (Homo sapiens, UniProt P41970 1-407); conditions: protein: recombinant; tags: N-terminal GST; dsDNA, one strand shown
T5 sequence: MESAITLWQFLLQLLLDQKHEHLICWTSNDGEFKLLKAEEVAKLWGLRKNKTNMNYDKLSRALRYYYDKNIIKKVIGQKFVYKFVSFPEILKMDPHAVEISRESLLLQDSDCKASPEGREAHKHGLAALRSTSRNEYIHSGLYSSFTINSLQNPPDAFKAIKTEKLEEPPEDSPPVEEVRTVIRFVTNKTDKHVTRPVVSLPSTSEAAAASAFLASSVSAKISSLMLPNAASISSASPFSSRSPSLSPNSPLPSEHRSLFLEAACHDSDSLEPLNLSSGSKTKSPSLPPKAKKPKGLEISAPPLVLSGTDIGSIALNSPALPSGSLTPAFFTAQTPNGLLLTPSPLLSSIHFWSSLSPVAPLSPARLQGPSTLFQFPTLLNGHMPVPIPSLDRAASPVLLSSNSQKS
In short: as §1

[8] = molecular target: ETV5 (Homo sapiens, UniProt P41161 1-510); conditions: protein: recombinant; tags: N-terminal GST; dsDNA, one strand shown
Sequence of ETV5 (P41161 whole entry): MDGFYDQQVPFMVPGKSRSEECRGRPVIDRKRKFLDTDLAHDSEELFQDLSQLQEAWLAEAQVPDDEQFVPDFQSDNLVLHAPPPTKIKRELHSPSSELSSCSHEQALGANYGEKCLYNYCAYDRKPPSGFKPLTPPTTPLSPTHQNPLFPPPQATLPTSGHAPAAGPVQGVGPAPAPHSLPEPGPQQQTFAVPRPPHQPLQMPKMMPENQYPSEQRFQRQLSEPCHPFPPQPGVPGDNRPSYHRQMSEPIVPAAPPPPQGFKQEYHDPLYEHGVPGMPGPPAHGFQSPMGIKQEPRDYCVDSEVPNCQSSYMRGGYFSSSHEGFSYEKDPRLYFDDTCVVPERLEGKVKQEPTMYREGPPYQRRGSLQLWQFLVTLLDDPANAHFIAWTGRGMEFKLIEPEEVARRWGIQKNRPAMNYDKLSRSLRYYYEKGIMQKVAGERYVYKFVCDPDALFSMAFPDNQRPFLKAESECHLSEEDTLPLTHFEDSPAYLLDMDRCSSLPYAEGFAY
In short: as §1

[9] = molecular target: HSF1 (Homo sapiens, UniProt Q00613 1-529); conditions: protein: recombinant; tags: N-terminal GST; chain copies: 3; dsDNA, one strand shown
Sequence of HSF1 (Q00613 whole entry): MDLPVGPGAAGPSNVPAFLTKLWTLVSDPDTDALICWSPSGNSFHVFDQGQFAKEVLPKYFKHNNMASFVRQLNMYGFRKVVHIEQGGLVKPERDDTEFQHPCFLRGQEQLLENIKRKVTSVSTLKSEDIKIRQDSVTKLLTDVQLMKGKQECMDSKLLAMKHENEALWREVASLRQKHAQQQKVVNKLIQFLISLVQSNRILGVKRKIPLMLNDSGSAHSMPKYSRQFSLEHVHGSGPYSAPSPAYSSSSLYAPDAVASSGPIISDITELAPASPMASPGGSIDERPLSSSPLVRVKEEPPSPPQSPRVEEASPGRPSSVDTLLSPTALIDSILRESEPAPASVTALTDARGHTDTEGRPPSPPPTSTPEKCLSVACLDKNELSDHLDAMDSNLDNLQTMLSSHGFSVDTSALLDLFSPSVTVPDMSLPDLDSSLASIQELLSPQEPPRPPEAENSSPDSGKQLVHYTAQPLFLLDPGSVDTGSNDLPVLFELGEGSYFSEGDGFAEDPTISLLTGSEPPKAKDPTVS
In short: as §1

[10] = molecular target: ELF4 (Homo sapiens, UniProt Q99607 1-663); conditions: protein: recombinant; tags: N-terminal GST; dsDNA, one strand shown
Sequence of ELF4 (Q99607 whole entry): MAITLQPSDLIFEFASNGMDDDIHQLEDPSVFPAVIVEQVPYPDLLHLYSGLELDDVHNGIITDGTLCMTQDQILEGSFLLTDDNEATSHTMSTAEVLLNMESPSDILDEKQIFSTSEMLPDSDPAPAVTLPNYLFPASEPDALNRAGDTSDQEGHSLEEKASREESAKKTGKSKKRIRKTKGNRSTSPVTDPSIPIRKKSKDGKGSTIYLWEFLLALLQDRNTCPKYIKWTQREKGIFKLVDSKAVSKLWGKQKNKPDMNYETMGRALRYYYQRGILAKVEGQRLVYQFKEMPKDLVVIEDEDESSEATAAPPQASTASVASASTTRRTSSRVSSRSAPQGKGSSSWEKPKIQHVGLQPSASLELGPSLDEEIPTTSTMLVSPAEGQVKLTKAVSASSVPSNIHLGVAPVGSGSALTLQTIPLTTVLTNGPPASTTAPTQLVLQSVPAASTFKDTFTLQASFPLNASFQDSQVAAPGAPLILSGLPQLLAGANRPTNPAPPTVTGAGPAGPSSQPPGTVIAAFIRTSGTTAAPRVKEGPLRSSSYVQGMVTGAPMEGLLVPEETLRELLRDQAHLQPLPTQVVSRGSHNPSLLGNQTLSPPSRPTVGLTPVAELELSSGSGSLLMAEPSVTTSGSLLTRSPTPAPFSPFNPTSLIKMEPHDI
In short: as §1

[11] = molecular target: T6, ELK4 (Homo sapiens, UniProt P28324-2 1-405); conditions: protein: recombinant; tags: N-terminal GST; dsDNA, one strand shown
T6 sequence: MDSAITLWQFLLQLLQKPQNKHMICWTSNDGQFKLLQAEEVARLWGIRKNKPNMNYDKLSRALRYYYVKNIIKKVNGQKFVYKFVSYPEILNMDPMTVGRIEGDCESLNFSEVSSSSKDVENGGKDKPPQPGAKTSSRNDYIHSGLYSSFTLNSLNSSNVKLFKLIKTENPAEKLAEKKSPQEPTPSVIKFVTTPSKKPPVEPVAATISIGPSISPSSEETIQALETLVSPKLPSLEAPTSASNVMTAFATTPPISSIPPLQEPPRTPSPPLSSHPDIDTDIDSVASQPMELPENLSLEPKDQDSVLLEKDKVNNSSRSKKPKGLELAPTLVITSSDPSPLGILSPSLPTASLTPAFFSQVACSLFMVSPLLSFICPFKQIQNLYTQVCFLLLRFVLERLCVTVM
In short: as §1

[12] = molecular target: T7, ETV2 (Homo sapiens, UniProt O00321 1-342); conditions: protein: recombinant; tags: N-terminal GST; dsDNA, one strand shown
T7 sequence: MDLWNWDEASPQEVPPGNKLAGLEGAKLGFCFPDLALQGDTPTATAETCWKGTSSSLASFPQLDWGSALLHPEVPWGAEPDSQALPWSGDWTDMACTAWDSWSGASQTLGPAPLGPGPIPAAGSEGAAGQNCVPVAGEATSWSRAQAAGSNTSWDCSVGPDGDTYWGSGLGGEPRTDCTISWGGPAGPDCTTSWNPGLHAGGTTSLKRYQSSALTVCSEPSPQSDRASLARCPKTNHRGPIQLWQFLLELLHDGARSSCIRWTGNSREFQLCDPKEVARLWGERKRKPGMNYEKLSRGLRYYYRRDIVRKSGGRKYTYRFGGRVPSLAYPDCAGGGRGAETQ
In short: as §1

[13] = molecular target: CRX (Homo sapiens, UniProt O43186 1-299); conditions: protein: recombinant; tags: N-terminal GST; dsDNA, one strand shown
Sequence of CRX (O43186 whole entry): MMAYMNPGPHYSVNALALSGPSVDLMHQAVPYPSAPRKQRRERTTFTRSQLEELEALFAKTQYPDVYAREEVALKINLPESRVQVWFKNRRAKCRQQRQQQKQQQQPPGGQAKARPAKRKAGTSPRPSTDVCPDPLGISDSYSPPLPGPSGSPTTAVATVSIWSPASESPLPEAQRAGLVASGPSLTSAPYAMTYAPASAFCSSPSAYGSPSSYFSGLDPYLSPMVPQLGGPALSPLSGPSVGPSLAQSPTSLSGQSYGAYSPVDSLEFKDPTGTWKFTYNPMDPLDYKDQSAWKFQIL
In short: as §1

[14] = molecular target: ETV1 (Homo sapiens, UniProt P50549 1-477); conditions: protein: recombinant; tags: N-terminal GST; dsDNA, one strand shown
Sequence of ETV1 (P50549 whole entry): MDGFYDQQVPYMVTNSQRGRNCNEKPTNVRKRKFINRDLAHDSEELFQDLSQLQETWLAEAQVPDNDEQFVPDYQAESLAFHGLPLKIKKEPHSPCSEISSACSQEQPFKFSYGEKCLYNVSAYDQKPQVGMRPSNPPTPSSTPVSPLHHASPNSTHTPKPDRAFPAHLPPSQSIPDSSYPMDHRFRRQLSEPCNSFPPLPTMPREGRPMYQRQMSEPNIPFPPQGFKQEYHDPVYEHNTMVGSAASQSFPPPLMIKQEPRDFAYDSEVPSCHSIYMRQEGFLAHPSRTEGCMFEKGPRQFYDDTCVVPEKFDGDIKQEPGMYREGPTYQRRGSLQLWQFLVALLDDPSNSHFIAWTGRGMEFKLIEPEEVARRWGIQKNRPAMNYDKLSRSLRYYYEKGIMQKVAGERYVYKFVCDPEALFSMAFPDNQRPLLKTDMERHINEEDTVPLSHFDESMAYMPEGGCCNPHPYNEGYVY
In short: as §1

[15] = molecular target: T8, EHF (Homo sapiens, UniProt Q9NZC4 1-300); conditions: protein: recombinant; tags: N-terminal GST; dsDNA, one strand shown
T8 sequence: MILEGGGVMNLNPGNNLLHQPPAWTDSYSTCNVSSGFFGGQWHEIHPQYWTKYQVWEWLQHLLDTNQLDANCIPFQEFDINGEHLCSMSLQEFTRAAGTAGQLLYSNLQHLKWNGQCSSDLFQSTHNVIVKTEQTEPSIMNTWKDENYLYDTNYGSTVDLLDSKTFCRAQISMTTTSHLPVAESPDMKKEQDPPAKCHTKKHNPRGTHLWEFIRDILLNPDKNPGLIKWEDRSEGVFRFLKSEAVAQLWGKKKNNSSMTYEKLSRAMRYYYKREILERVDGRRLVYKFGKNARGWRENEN
In short: as §1

[16] = molecular target: SPIB (Homo sapiens, UniProt Q01892 1-262); conditions: protein: recombinant; tags: N-terminal GST; dsDNA, one strand shown
Sequence of SPIB (Q01892 whole entry): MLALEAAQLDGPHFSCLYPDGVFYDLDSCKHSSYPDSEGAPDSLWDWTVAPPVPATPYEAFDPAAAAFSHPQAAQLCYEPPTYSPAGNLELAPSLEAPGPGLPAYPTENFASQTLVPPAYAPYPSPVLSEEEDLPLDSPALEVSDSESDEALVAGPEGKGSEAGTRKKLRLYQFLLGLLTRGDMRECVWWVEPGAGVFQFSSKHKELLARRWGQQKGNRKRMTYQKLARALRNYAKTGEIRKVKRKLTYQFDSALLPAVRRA
In short: as §1

[17] = molecular target: T9, FEV (Homo sapiens, UniProt Q99581 1-238); conditions: protein: recombinant; tags: N-terminal GST; dsDNA, one strand shown
T9 sequence: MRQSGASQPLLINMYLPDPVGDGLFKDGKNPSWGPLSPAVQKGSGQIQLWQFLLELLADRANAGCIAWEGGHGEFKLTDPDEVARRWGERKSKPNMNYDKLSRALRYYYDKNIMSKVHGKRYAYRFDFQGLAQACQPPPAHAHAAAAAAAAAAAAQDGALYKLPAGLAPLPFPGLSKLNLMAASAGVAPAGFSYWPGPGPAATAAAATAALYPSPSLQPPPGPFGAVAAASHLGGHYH
In short: as §1

[18] = molecular target: T10, ELF3 (Homo sapiens, UniProt P78545 1-371); conditions: protein: recombinant; tags: N-terminal GST; dsDNA, one strand shown
T10 sequence: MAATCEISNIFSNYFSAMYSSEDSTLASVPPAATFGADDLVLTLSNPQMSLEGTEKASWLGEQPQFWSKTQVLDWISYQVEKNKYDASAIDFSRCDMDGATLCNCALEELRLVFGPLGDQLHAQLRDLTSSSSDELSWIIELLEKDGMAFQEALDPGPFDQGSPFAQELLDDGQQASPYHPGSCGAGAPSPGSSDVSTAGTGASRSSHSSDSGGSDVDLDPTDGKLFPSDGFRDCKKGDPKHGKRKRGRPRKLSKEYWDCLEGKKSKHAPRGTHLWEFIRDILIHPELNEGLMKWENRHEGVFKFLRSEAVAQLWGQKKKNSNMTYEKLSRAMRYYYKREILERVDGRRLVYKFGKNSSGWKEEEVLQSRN
In short: as §1

Sequence	binding signal [1]	binding signal [2]	binding signal [3]	binding signal [4]	binding signal [5]	binding signal [6]	binding signal [7]	binding signal [8]	binding signal [9]	binding signal [10]	binding signal [11]	binding signal [12]	binding signal [13]	binding signal [14]	binding signal [15]	binding signal [16]	binding signal [17]	binding signal [18]
TATCAA	1.1 fold enrichment (6-mer frequency, TF over GST control)	1.06 fold enrichment (6-mer frequency, TF over GST control)	1.13 fold enrichment (6-mer frequency, TF over GST control)	1.03 fold enrichment (6-mer frequency, TF over GST control)	1.02 fold enrichment (6-mer frequency, TF over GST control)	1.02 fold enrichment (6-mer frequency, TF over GST control)	1.02 fold enrichment (6-mer frequency, TF over GST control)	1.03 fold enrichment (6-mer frequency, TF over GST control)	1.01 fold enrichment (6-mer frequency, TF over GST control)	1.03 fold enrichment (6-mer frequency, TF over GST control)	1.09 fold enrichment (6-mer frequency, TF over GST control)	1.11 fold enrichment (6-mer frequency, TF over GST control)	1.21 fold enrichment (6-mer frequency, TF over GST control)	1.01 fold enrichment (6-mer frequency, TF over GST control)				
ACTGTT	1.15 fold enrichment (6-mer frequency, TF over GST control)	1.03 fold enrichment (6-mer frequency, TF over GST control)	1.23 fold enrichment (6-mer frequency, TF over GST control)	1.16 fold enrichment (6-mer frequency, TF over GST control)	1.11 fold enrichment (6-mer frequency, TF over GST control)	1.16 fold enrichment (6-mer frequency, TF over GST control)	1.18 fold enrichment (6-mer frequency, TF over GST control)	1.1 fold enrichment (6-mer frequency, TF over GST control)	1.03 fold enrichment (6-mer frequency, TF over GST control)	1.2 fold enrichment (6-mer frequency, TF over GST control)	1.09 fold enrichment (6-mer frequency, TF over GST control)	1.23 fold enrichment (6-mer frequency, TF over GST control)		1.12 fold enrichment (6-mer frequency, TF over GST control)	1.13 fold enrichment (6-mer frequency, TF over GST control)	1.15 fold enrichment (6-mer frequency, TF over GST control)	1.1 fold enrichment (6-mer frequency, TF over GST control)	1.03 fold enrichment (6-mer frequency, TF over GST control)
ACAGAT	1.02 fold enrichment (6-mer frequency, TF over GST control)	1.1 fold enrichment (6-mer frequency, TF over GST control)		1.07 fold enrichment (6-mer frequency, TF over GST control)	1.02 fold enrichment (6-mer frequency, TF over GST control)			1 fold enrichment (6-mer frequency, TF over GST control)	1.1 fold enrichment (6-mer frequency, TF over GST control)	1.05 fold enrichment (6-mer frequency, TF over GST control)	1.04 fold enrichment (6-mer frequency, TF over GST control)	1.05 fold enrichment (6-mer frequency, TF over GST control)	1.27 fold enrichment (6-mer frequency, TF over GST control)	1.05 fold enrichment (6-mer frequency, TF over GST control)	1.03 fold enrichment (6-mer frequency, TF over GST control)			
